The assay has as its system XIP peptide (Xip251-270). The assay is described as follows: compounds binding XIP fragment 251-270 – biochemical, small-molecule microarray, fluorescence 635/667 nm, 0.5 µg/mL protein, primary screen (AID 1183). Conditions: fluorescence 635 nm, higher = more signal.
For the compound `COc1cc([C@@H]2N[C@H](C(=O)O)Cc3c2[nH]c2ccccc32)cc(OC)c1OC`, the composite z-score came to 0.564.

As for `CCN1C(C)=C(C(=O)OC)[C@@H](c2ccccc2)N2C(=O)[C@@]3(C(=O)OC)O[C@@]12[C@@H]1C(=O)CCC[C@@H]13`, the composite z-score was -1.03. Regarding `Cc1ccc(S(=O)(=O)c2cc3oc2CC[C@@H](CO)NC(=O)N(C)Cc2cn(nn2)C[C@H](Cc2ccccc2)NC3=O)cc1`, the composite z-score is -0.612. As to `Cc1ccc(S[C@]2(C(=O)O)CC(=O)N(Cc3ccccc3)[C@@H]2c2ccc(CO)cc2)cc1`, the composite z-score was -0.655. The figure for `C=CCC(OC(C)=O)[C@@H]1[C@@H](N(Cc2cc3ccccc3o2)C(=O)Cc2ccc(F)cc2)c2cc(OCCCO)ccc2N1C(=O)c1ccc(-c2ccccc2)cc1` (stereo partly specified) is -0.666; for `COC(=O)[C@@]1(Cc2ccc(OC)cc2)[C@H]2c3cc(C(=O)N(C)C)n(Cc4ccc(C)c(F)c4F)c3C[C@H]2CN1C(=O)c1ccccc1` it is 0.465. As for `CN1C(=O)C2C=CC(C(O)c3ccc(N(C)C)cc3)N(Nc3ccc([N+](=O)[O-])cc3[N+](=O)[O-])C2C1=O` (stereo unspecified), the figure is 0.301. On to `CN1C2C=C(c3ccc(CO)cc3)C(C3C(=O)N(C(N)=O)C(=O)C32)C1c1cccs1` (stereo unspecified), for which the composite z-score is 0.92. Take `C#CCCCON=C1C[C@@H](O)[C@@H](O)[C@@H]2[C@@H]3C(=O)N(Cc4ccc5c(c4)OCO5)C(=O)[C@@H]3CC[C@H]12`: the composite z-score was 0.783. As for `C=C(COC)/C(=C/C[C@@H](OC(=O)c1ccncc1)c1ccc(OCCO)cc1)c1cc(C(=O)OC)ccc1OC`, the figure is 0.749. The figure for `CO[C@H]1COC(=O)[C@H](CCSC)NC(=O)CC=C[C@@H](C)COC(=O)[C@@H](OCc2ccccc2)C=C[C@@H]1C` is 0.581; for `CN(C)CCCC[C@@H]1NC(=O)[C@@H]2C[C@H](C(=O)O)[C@H](c3ccc(O)cc3)N2C1=O` it is 0.386; for `O=[N+]([O-])c1ccc(C[n+]2ccc3ccc(O)cc3c2)o1` it is 0.676. As for `COCCOC(=O)N1C(=O)[C@@]2(c3cc(C#CCNC(N)=O)ccc31)[C@H](c1ccc(OCCO)cc1)N1[C@H](c3ccccc3)[C@H](c3ccccc3)OC(=O)[C@H]1[C@@H]2C(=O)N1CCCCCCC1`, the figure is -0.26. Take `CO[C@@H]1COC(=O)CC=C[C@H](C)COC(=O)[C@H](Cc2ccccc2)NC(=O)CC=C[C@H]1C`: the composite z-score is 0.18.

As to `CC(C)=C1C(=O)C(c2ccccc2)=C2CN3C(=O)N(CCc4ccccc4)C(=O)[C@]3(Cc3ccccc3)[C@H]21`, the composite z-score is -0.78. The figure for `COCCCNC(=O)[C@@]1(Sc2ccc(C)cc2)CC(=O)N(Cc2cc(C(F)(F)F)cc(C(F)(F)F)c2)[C@@H]1c1ccc(CO)cc1I` is -0.413; for `COc1ccc([Si](C)(C)[C@H]2[C@H](CC(=O)N3Cc4ccccc4C[C@H]3CO)O[C@@]3(C(=O)N(Cc4cccc(N5CCOC5=O)c4)c4ccccc43)[C@@H]2C)cc1` it is 0.625. The figure for `CO[C@@H]1COC(=O)[C@@H]2CCCN2C(=O)CC=C[C@@H](C)[C@H](OC)COC(=O)[C@@H]2CCCN2C(=O)CC=C[C@H]1C` is 0.352; for `CO[C@H]1O[C@H](CO)[C@@H](OC(=O)CCc2ccccc2)[C@@H]2OC(=O)[C@H](Cc3cccc(Br)c3)C/C=C/C[C@@H](Cc3cccc(Br)c3)C(=O)O[C@@H]12` it is -0.107; for `CO[C@H]1COC(=O)CC=C[C@H](C)[C@@H](OC)COC(=O)[C@H](Cc2ccccc2)NC(=O)CC=C[C@@H]1C` it is -0.42.

Take `CCCC=C(CCC)[C@@H](NC(=O)c1ccccc1)c1ccccc1`: the composite z-score is -0.905. As for `COc1ccc(-c2ccccc2[C@@H]2N[C@H](C(=O)O)CC[C@H]2C)cc1`, the figure is 0.0228; as for `CO[C@@H]1COC(=O)CC=C[C@@H](C)[C@H](OC)COC(=O)CC=C[C@H]1C`, 0.428; as for `Cc1ccc(S[C@]2(C(=O)NCCCN(C)C)CC(=O)N(C3CCCCC3)[C@@H]2c2ccc(CO)cc2I)cc1`, -0.697. Turning to `COCCOC(=O)N1C(=O)[C@@]2(c3cc(C#CCCO)ccc31)[C@H](c1ccc(OCCO)cc1)N1[C@H](c3ccccc3)[C@H](c3ccccc3)OC(=O)[C@H]1[C@@H]2C(=O)NC[C@H](O)c1ccccc1`, the composite z-score was determined as 0.765. The figure for `COCCOC(=O)N1C(=O)[C@@]2(c3cc(C#CCC(C(=O)OC)C(=O)OC)ccc31)[C@H](c1ccccc1OCCO)N1[C@H](c3ccccc3)[C@H](c3ccccc3)OC(=O)[C@H]1[C@@H]2C(=O)N1CCCCCCC1` is 0.597; for `O=C(CS)NCCCCCNC(=O)[C@H]1C[C@H]2C(=O)N3CCC[C@H]3C(=O)N2[C@H]1c1ccc(O)cc1` it is -1.02; for `CCOC(=O)C[C@H]1[C@H](OC(=O)c2cc3ccccc3oc2=O)[C@@H](NC(=O)C2CCCCC2)c2cc(OCCCO)ccc2N1C(=O)c1ccc2ccccc2n1` it is 0.522. The figure for `C[C@@H]1CC[C@H]2C(=O)N3CCC[C@H]3C(=O)N2[C@H]1c1ccc(Br)cc1` is -0.374. As for `O=C1C[C@@](C(=O)NC2CC2)(c2ccc([N+](=O)[O-])cc2)[C@@H](c2ccc(CO)cc2I)N1CC12CC3CC(CC(C3)C1)C2`, the figure is 0.687. With `CCC#CCN(Cc1ccccc1Br)[C@H](/C=C/c1ccccc1)[C@@H](O)Cc1ccccc1`, the composite z-score was -0.613.

As to `CC(C)(C)OC(=O)CC[C@]1(C(=O)N2CCCCC2)N=C(c2ccc(OCCCO)cc2)O[C@H]1c1ccccc1`, the composite z-score came to 0.814. The figure for `C[C@@H]1CC[C@H]2C(=O)N3[C@@H](CC[C@@H](C)[C@@H]3c3cccc(N4CCOCC4)c3)C(=O)N2[C@H]1c1cccc(N2CCOCC2)c1` is 0.705; for `C=C(/C(=C/C[C@@H](OC(=O)c1ccncc1)c1ccc(CO)o1)c1cnc2ccccc2c1)C(C)C` it is 0.766; for `C[C@@H]1NC(=O)CC=C[C@@H](C)[C@@H]2C=C[C@H](O)[C@@H](COC(=O)[C@H](C)NC(=O)CC=C[C@@H](C)[C@@H]3C=C[C@H](O)[C@@H](COC1=O)O3)O2` it is 0.221.

Source of the values: PubChem BioAssay.
